These results are taken from ChEMBL document CHEMBL1201862, “PubChem BioAssay data set” (2004).

About 1,200 (0.92%) of roughly 130,000 compounds were called active. About 3% were inconclusive and are not listed. No cut-off for these calls is given here. The sample as a whole holds a higher share of actives than the screen did.

The test deals with Cellular tumor antigen p53 (Homo sapiens) (UniProt P04637). As to the kind of experiment: qHTS Screen for Compounds that Selectively Target Cancer Cells with p53 Mutations: Cytotoxicity of p53ts Cells at the Permissive Temperature. [Related pubchem assays: 902 ]. The test is classed as functional. In general terms: In qHTS, concentration-response curves come from the screen itself.
Sequence of Cellular tumor antigen p53 (Homo sapiens) (P04637 whole entry, looked up): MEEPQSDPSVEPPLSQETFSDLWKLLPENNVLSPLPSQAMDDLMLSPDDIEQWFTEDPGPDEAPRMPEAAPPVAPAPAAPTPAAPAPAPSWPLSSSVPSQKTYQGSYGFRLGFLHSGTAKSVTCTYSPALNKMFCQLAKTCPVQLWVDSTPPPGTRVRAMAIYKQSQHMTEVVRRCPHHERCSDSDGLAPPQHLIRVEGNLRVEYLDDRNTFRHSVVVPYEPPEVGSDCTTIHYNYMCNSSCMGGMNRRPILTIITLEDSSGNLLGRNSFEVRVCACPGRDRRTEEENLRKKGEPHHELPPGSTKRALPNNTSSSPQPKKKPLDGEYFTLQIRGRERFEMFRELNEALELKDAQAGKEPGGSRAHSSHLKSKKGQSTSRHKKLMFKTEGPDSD
Regarding `COc1ccccc1/C=C/C(=O)c1cccs1`, the Potency was 10 µM (active).
Under `O=C(/C=C/c1ccc(Cl)cc1)c1cccs1` stands 15.8 µM (active).
